# Test results from PubChem BioAssay (Tox21).
# Inconclusive results are not listed. The source made the active and inactive calls. Calls follow the shape of the dose curve; as a rule, active = well fitted inhibition curve with a large enough effect in the signal ratio in the repeat runs (not every such curve was filed as active); inconclusive = weak or mixed curves, or effect the other way; inactive = no such curve, though single readings can be large or run the other way; the % refers to the signal ratio.
# Target: Bile acid receptor (Homo sapiens) (UniProt Q96RI1)
# Sequence (Q96RI1 whole entry, looked up): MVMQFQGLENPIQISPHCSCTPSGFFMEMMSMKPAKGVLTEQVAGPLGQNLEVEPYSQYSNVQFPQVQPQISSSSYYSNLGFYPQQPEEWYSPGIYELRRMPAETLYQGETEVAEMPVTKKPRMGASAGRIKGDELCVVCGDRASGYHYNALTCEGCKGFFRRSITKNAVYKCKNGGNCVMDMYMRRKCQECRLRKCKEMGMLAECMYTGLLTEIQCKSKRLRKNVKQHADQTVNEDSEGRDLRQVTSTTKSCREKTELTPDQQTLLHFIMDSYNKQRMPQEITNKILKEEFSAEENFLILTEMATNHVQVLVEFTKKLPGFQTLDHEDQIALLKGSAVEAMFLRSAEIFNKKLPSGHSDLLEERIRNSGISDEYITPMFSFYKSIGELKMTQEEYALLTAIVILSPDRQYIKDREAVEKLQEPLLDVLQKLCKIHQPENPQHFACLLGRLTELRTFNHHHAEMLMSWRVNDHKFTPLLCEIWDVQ
# Test: qHTS assay to identify small molecule antagonists of the farnesoid-X-receptor (FXR) signaling pathway (AID 743217)
# Conditions: HEK293T FXR-UAS-bla, beta-lactamase ratio, CDCA-stimulated, 16 h; series mostly up to 62.6 µM
# Source text: U.S. Tox21 Program National Center for Advancing Translational Sciences [NCATS] NIH Chemical Genomics Center [NCGC] U.S. Environmental Protection Agency [EPA] National Institutes of Environmental Health Sciences [NIEHS] National Toxicology Program [NTP] U.S. Food and Drug Administration [FDA] Tox21 Assay Overview: The farnesoid-X-receptor (FXR), a nuclear hormone receptor, is highly expressed in liver, intestine, kidney and adrenal cortex. Natural ligands of FXR are the bile acids (Cholic acid, Chenodeoxy cholic acid etc). FXR is an important regulator of diverse metabolic pathways, including the bile acid homeostasis, lipid and glucose metabolisms. FXR regulates the expression of target genes by binding either as a monomer or as a heterodimer with the retinoid X receptor (RXR). Numerous studies have reported that FXR exerts protective function during cholestasis, diabetes, liver regeneration, and cancer. To identify compounds that inhibit FXR signaling, GeneBLAzer FXR-UAS-bla HEK 293T cell line (Invitrogen, Carlsbad, CA) containing a beta-lactamase reporter gene under the control of a UAS response element was used to screen the Tox21 10K compound library.
# Tox21 Assay Protocol Summary: FXR-bla cells were dispensed at 5000 cells/5uL/well in 1536-well black wall/clear bottom plates using a Multidrop Combi (Thermo Fisher Scientific, Waltham, MA) dispenser. After the assay plates were incubated at 37C and 5% CO2 for 5 h, 23 nL of compounds dissolved in DMSO, positive controls or DMSO only was transferred to the assay plate by a Pintool station (Kalypsys, San Diego, CA), followed by addition of 1 uL Chenodeoxycholic acid (50 uM, final concentration in the wells). The assay plates were incubated at 37C for 16 h. After 1 uL of LiveBLAzerTM B/G FRET substrate was added using a Bioraptr Flying Reagent Dispenser (FRD) workstation (Beckman Coulter, Indianapolis, IN), the plates were incubated at room temperature for 2 h, and fluorescence intensity was measured by an Envision plate reader (PerkinElmer, Shelton, CT).
# % is scaled to controls: 0 for no effect and ±100 for the full control effect.
SMILES,outcome,"activity change, negative = inhibition"
CCOC(=O)c1ncn2c1CN(C)C(=O)c1c(I)cccc1-2,inactive,
O=C(Cl)c1ccccc1,inactive,
CC(C)(O)C(Cl)(Cl)Cl,inactive,
Clc1cc2c(cc1Cl)Oc1cc(Cl)c(Cl)cc1O2,,-0.544% [at 0.275 µM] (inactive)
Cc1ccc2c(c1)C1CN(C)CCC1N2 (stereo not given),inactive,
CCc1cc(OC)c(C[C@H](C)N)cc1OC,inactive,
O=C(O)C(Cl)Br (stereo not given),inactive,
CC(C)[C@]12CC(=O)[C@H](C)[C@H]1C2,inactive,
CN(C)C(=O)Oc1cc(OC(=O)N(C)C)cc(C(O)CNC(C)(C)C)c1 (stereo not given),inactive,
CCCCCCCCBr,inactive,
Cc1ccc(Cl)c(O)c1,inactive,
CC(O)CCl (stereo not given),inactive,
O=C(Cl)/C=C/C(=O)Cl,inactive,
O=C(O)C(F)(F)C(F)(F)C(F)(F)C(F)(F)C(F)(F)C(F)(F)F,inactive,
ClC(Cl)(Cl)Cl,inactive,
N[C@@H]1C[C@H]1c1ccccc1,inactive,
Clc1ccc(C(Cl)(Cl)Cl)cn1,inactive,
O=C(Cl)C(Cl)(Cl)Cl,inactive,
CCCCOC(C)=O,inactive,
C#CC(C)(C)O,inactive,

SMILES,outcome,"activity change, negative = inhibition"
CCN[C@@H](C)Cc1cccc(C(F)(F)F)c1,inactive,
Cn1c(CCCC(=O)O)nc2cc(N(CCCl)CCCl)ccc21,inactive,
CCCCCCCC(=O)Cl,inactive,
Cc1ccc(S(=O)(=O)N[C@@H](CCCCN)C(=O)CCl)cc1,inactive,
NNCc1ccccc1,inactive,
COc1ccc(C=O)cc1O,inactive,
CC(Cc1ccccc1)NCCCCl (stereo not given),inactive,
NCCOS(=O)(=O)O,inactive,
CN1COCN(Cc2cnc(Cl)s2)/C1=N\[N+](=O)[O-],inactive,
CC1=C2[C@H]3OC(=O)[C@@H](C)[C@@H]3CC[C@@]2(C)C=CC1=O,inactive,
C(COCC1CO1)OCC1CO1 (stereo not given),inactive,
CCN(CCO)CCn1c(Cc2ccccc2)nc2c1c(=O)n(C)c(=O)n2C,inactive,
CC[C@H](O)C(C[C@H](C)N(C)C)(c1ccccc1)c1ccccc1,inactive,
C=C(Cl)CSC(=S)N(CC)CC,inactive,
COC1=CC(=O)O[C@@H](/C=C/c2ccccc2)C1,inactive,
CCC(C(N)=O)N1CCCC1=O (stereo not given),inactive,
Oc1ccc2c3c1O[C@H]1[C@@H](O)C=C[C@H]4[C@@H](C2)NCC[C@@]341,inactive,
O=C1CC(=O)NC(=O)N1,inactive,
C1CN2CCC1CC2,inactive,
CCN[C@@H](C)Cc1ccccc1,inactive,
